The results in this text go back to PubChem BioAssay (NCATS).

Records with an inconclusive call do not appear. Where a call stands in place of a potency, no number is given. The source made the active and inactive calls. Calls follow the shape of the dose curve; as a rule, active = well fitted cell-killing curve with a large enough effect; inconclusive = small, poorly fitted or top-dose-only effect; inactive = flat fitted curve, though single readings scatter.
Potency is read from the fitted curve at half-maximal effect.

A short description of the assay: U-118MG Cancer Cell Toxicity qHTS against the NCATS CANVASS Library (AID 1347351). As to conditions: U-118MG viability, CellTiter-Glo luminescence, 72 h; series mostly up to 38.3 µM. The essentials:
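Step one: seed 1000 cells per well. Step two: incubate 4 h. Step three: add test compounds in 11 concentrations. Step four: culture 72 h, then add CellTiter-Glo and record luminescence after 15min.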
On to `CC1=CC2CC[C@@H]3[C@@H](C)C[C@H](C)[C@@H](C1)N23` (stereo partly specified), for which the Potency result is “inactive”.

Regarding `CC=C1CN(C=O)[C@H]2C[C@@H]1[C@@H](C(=O)OC)[C@@]13CCOC21Nc1ccccc13` (stereo partly specified), the Potency result was “inactive”.

Take `C[C@@H]1CC[C@@H](c2ccoc2)N2C[C@@]3(CC[C@@H]12)CS[C@@]1(CC[C@H]2[C@H](C)CC[C@@H](c4ccoc4)N2[C@@H]1O)C3`: the Potency is 8.41 µM (active).

Take `CCN1C[C@]2(C)CC[C@@H](O)[C@]34C1[C@H](C[C@H]23)C12CCC(CC14)[C@](O)(CO)[C@H]2O` (stereo partly specified): the Potency result was “inactive”.

`CO[C@@H](/C=C/CC/C=C/C(=O)O)[C@@H](O)[C@H](C)[C@@H](O)/C(C)=C/[C@H](C)C(=O)CCCC1CC(=O)NC(=O)C1`: the Potency result was “inactive”.

Consider `CCCC[C@@H]1CC[C@H]2CCCC(CCC)N12` (stereo partly specified), for which the Potency result was “inactive”.

Take `C[C@]12CC(O)C3[C@@H](CCC4C[C@@H](O)CC[C@@]43CO)[C@@]1(O)CCC2C1=CC(=O)OC1` (stereo partly specified): the Potency result is “inactive”.

`CO[C@@H](/C=C/CC/C=C/C(=O)O)[C@@H](O)[C@H](C)/C=C(\C)[C@@H](O)[C@H](C)C(=O)CCCC1CC(=O)NC(=O)C1`: the Potency entry is “inactive”.

As to `O=C(c1ccccc1O)c1[nH]c(Cl)c(Cl)c1-n1c(C(=O)c2ccccc2O)cc(Cl)c1Cl`, the Potency is 6.68 µM (active).

With `CC[C@@H]1CN2CC[C@@]3(O)C(=Nc4cccc(OC)c43)[C@@H]2C[C@@H]1/C(=C\OC)C(=O)OC`, the Potency result was “inactive”.

Take `CNCCc1ccccc1`: the Potency result is “inactive”.

As for `CCCCC[C@@H]1OC(=O)[C@@H](C)N(C)C(=O)[C@H](CCCCC)OC(=O)C(C)N(C)C(=O)[C@H](CCCCC)OC(=O)[C@@H](C)N(C)C(=O)[C@H](CCCCC)OC(=O)C(C)N(C)C1=O` (stereo partly specified), the Potency is 14.9 µM (active).

On to `CO[C@H](c1ccccc1)[C@H]1NC(=O)C(C)NC(=O)C(C[C@@H](C)CO)N(C)C(=O)[C@@H](C(O)c2cn(C(C)(C)C3CO3)c3ccccc23)NC(=O)C(C(C)C=C(C)C)NC(=O)C(CC(C)C)N(C)C(=O)C(C(C)C)NC1=O` (stereo partly specified), for which the Potency entry is “inactive”.

As for `CC1=CC(=O)C2=C(C)C[C@H](O)[C@@H]3[C@H](OC(=O)[C@@H]3C)[C@@H]12`, the Potency result is “inactive”.

As to `CCN1C[C@]2(C)CC[C@H](O)[C@]34C1C(C[C@H]23)[C@@]12CC[C@H](CC14)[C@](O)(COC(=O)c1ccc(OC)c(OC)c1)[C@H]2O` (stereo partly specified), the Potency result was “inactive”.

Take `CCC(=O)CCCCC[C@@H]1NC(=O)[C@H]2CCCCN2C(=O)[C@H]([C@@H](C)CC)NC(=O)[C@H](Cc2cn(OC)c3ccccc23)NC1=O`: the Potency is 0.53 µM (active).
